Active and inactive are the calls of the source.

Assay [1] relates to PRMT1 (protein arginine N-methyltransferase 1). As to the kind of experiment: PRMT1 binders on small-molecule microarrays, primary screen, biochemical, small-molecule microarray, 635 nm fluorescence (AID 1088).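 Note: binding of Prmt1 protein to compounds spotted on small-molecule microarray slides.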 The following applies: small-molecule microarray binding, higher = more signal.
Assay [2] is described as follows: yeast growth modulation, basal conditions, primary screen, YJM789 clinical isolate, OD600, 24 h (AID 1089).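 Note: growth of clinical yeast isolate S. cerevisiae YJM 789 seeded 1000 cells per well; test concentration not given here.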 The following applies: S. cerevisiae YJM789 growth, higher = more signal, called active from +8 up or from −8 down.
The nature of assay [3]: fission yeast growth modulation, primary screen, strain 972, OD600, 24 h, no modulator (AID 1090).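 Note: basal condition with compound alone and no growth modifier present; test concentration not given here.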 The conditions noted are these: S. pombe 972 growth, higher = more signal, called active from +8 up or from −8 down.
Assay [4] can be described thus: S. cerevisiae growth modulation with rapamycin, primary screen, strain BY4716, OD600, 96 h (AID 1091). Note: test concentration not given here. The conditions noted are these: higher = more signal, called active from +8 up or from −8 down.
For assay [5], the target named is Torsin-1A-interacting protein 2 (Homo sapiens) (UniProt Q8NFQ8). As to the kind of experiment: LULL1 binders on small-molecule microarray, primary screen, cell lysate, human LULL1 lysate, 635/667 nm fluorescence (AID 1092).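 Note: probe is lysate of COS7 cells overexpressing human LULL1; score merges per-feature 667 nm fluorescence with signal-to-noise.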 The following applies: hLULL1 lysate binding, 635 nm fluorescence, higher = more signal.
Sequence of Torsin-1A-interacting protein 2 (Homo sapiens) (Q8NFQ8 whole entry, looked up): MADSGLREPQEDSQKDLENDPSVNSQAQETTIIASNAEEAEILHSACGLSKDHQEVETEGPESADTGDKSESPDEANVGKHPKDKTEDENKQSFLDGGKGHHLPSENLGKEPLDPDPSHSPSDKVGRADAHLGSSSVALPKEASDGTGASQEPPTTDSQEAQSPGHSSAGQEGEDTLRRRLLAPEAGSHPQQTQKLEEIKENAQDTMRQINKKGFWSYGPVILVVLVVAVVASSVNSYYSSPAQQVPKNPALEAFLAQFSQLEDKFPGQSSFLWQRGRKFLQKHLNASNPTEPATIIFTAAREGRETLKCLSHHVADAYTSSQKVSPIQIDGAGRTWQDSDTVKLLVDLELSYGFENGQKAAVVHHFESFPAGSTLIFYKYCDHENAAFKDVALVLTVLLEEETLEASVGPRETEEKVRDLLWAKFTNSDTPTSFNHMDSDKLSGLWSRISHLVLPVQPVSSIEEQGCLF
Assay [6] can be described thus: E. coli growth modulation, two-sided OD650, primary screen, E. coli filamentation project, strain DRC41, 24 h (AID 1093).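 Note: MC1000 strain lacking acrAB efflux and sulA so SOS filamentation is blocked; test concentration not given here.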 The following applies: OD650, 24 h, higher = more signal, called active from +8 up or from −8 down.
Assay [7] is described as follows: small-molecule microarray binders of probe aLefty2, primary screen, biochemical, biotinylated probe, 635/667 nm fluorescence (AID 1094).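 Note: score merges spot fluorescence near 667 nm with spot signal-to-noise ratio.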 The conditions noted are these: higher = more signal.
Assay [8] deals with Noggin (protein binding on small-molecule microarray). As to the kind of experiment: Noggin binders on small-molecule microarray, primary screen, biochemical, 635/667 nm fluorescence (AID 1095).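 Note: score merges 667 nm feature fluorescence with signal to noise over triplicate slides.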 The following applies: 635 nm fluorescence, higher = more signal.
Assay [9] deals with Neurogenic locus notch homolog protein 3 (Homo sapiens) (UniProt Q9UM47). As to the kind of experiment: NOTCH3 binders on small-molecule microarray, primary screen, biochemical, 635/667 nm fluorescence (AID 1096). The conditions noted are these: NOTCH3 binding, 635 nm fluorescence, higher = more signal.
Sequence of Neurogenic locus notch homolog protein 3 (Homo sapiens) (Q9UM47 whole entry, looked up): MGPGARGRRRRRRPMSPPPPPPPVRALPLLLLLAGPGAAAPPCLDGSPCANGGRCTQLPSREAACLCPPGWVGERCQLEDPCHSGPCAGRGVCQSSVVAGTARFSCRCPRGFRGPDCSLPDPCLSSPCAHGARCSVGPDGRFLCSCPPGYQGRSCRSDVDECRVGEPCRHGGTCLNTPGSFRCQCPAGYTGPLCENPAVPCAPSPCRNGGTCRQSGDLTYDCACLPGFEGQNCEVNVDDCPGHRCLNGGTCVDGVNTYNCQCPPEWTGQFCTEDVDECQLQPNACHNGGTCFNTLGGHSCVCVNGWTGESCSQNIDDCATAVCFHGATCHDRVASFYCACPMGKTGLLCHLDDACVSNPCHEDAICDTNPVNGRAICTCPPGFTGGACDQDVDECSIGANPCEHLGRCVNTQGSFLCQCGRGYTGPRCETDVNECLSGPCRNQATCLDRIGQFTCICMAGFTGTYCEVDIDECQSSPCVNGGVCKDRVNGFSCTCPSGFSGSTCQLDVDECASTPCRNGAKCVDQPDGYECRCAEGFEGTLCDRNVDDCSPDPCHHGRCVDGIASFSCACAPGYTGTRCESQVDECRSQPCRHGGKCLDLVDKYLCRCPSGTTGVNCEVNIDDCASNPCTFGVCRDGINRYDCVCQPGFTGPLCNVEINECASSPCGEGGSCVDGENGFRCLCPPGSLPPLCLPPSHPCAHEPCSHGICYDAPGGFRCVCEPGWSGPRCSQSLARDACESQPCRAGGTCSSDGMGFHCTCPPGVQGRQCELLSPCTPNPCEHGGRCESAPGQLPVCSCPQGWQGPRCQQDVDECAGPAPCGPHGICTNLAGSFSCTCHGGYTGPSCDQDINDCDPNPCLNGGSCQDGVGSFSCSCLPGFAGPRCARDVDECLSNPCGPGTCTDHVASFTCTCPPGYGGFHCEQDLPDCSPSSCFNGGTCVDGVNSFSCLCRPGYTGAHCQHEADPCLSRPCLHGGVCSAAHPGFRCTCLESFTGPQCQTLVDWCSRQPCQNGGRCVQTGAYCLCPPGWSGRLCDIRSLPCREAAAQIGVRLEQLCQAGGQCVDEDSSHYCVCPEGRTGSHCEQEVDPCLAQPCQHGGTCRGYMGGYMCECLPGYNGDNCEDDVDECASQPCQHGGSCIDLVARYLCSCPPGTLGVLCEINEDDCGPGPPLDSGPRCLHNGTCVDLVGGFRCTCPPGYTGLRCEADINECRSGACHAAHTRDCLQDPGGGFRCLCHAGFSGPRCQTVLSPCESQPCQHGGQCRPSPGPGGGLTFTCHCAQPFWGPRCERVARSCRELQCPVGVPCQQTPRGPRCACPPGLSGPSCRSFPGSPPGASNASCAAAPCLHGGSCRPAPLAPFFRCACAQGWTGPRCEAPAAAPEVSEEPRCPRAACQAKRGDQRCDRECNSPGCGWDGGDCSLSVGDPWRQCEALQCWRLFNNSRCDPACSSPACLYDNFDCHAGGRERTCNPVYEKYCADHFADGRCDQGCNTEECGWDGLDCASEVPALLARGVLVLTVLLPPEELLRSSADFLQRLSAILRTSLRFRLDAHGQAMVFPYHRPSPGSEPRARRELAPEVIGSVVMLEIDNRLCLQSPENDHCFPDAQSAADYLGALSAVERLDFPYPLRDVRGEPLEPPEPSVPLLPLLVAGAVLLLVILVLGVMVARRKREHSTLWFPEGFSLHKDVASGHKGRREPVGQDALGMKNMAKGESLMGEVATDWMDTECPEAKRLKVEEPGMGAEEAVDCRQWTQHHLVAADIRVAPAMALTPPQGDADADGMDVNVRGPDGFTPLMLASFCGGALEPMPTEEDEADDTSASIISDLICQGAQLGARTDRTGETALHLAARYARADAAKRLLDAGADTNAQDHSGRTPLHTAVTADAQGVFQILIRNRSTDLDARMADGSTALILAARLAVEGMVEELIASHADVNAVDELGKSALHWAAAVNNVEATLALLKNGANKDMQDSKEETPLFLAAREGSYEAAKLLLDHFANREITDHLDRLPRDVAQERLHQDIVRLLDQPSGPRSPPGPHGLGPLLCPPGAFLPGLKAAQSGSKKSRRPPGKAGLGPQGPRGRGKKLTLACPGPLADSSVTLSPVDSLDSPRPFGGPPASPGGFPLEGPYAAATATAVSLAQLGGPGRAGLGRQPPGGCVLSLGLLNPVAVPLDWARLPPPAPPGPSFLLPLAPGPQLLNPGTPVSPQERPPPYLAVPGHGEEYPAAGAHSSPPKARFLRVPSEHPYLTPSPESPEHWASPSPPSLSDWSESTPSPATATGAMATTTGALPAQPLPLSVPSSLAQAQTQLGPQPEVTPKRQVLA
Assay [10] is described as follows: small-molecule microarray binders of probe aEGFR, primary screen, biochemical, biotinylated probe, 635/667 nm fluorescence (AID 1097).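 Note: probe is a biotinylated anti-EGFR antibody binding compounds printed on slides; score combines fluorescence near 667 nm and signal to noise of each spot.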 The conditions noted are these: higher = more signal.
Assay [11] concerns Plasmodium falciparum Sir2 (PF13_0152, Sir2A). As to the kind of experiment: pfSir2 binders on small-molecule microarrays, primary screen, biochemical, small-molecule microarray, 635 nm fluorescence (AID 1098).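 Note: score merges spot fluorescence intensity with its signal-to-noise ratio.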 The conditions noted are these: small-molecule microarray binding, fluorescence 635 nm; higher = more signal.
Assay [12] is described as follows: small-molecule microarray binders of probe aDKK1, primary screen, biochemical, biotinylated probe, 635/667 nm fluorescence (AID 1099).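 Note: score merges 667nm spot fluorescence with signal to noise across triplicate slides; reference of the scale not given here.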 The following applies: higher = more signal.
A short description of assay [13]: small-molecule microarray binders of probe aCHRDL2, primary screen, biochemical, biotinylated probe, 635/667 nm fluorescence (AID 1100). The conditions noted are these: higher = more signal.
Assay [14] in a line: splicing luciferase reporter signal modulators, primary screen, spliceosome inhibition project, cell-based, HEK293, splice +/- reporter (AID 1101).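 Note: HEK293 cells carrying a splicing-competent luciferase reporter gene; test concentration not given here.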 The following applies: luminescence, 24 h, higher = more signal, called active from +8 up or from −8 down.
Assay [15] deals with Fibroblast growth factor 10 (Homo sapiens) (UniProt O15520). As to the kind of experiment: FGF10 binders on small-molecule microarrays, primary screen, biochemical, small-molecule microarray, 635 nm fluorescence (AID 1102). The following applies: FGF10 binding, fluorescence 635 nm, higher = more signal.
Sequence of Fibroblast growth factor 10 (Homo sapiens) (O15520 whole entry, looked up): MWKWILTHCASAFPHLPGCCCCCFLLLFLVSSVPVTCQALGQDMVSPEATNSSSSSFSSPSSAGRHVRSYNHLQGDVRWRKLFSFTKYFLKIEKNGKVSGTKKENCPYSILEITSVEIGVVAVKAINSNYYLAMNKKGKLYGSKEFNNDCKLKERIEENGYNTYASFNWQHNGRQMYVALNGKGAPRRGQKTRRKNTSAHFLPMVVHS
For assay [16], the system named is glycogen synthase kinase-3 (GSK3A per assay name; protocol says GSK3B). As to the kind of experiment: GSK3 binders on small-molecule microarrays, primary screen, biochemical, small-molecule microarray, 635 nm fluorescence, GSK3A (AID 1103). Note: the record names both GSK3A and GSK3B. The conditions noted are these: small-molecule microarray binding, fluorescence 635 nm; higher = more signal.
Assay [17] concerns the target Epidermal growth factor receptor (Homo sapiens) (UniProt P00533). As to the kind of experiment: EGFR binders on small-molecule microarrays, primary screen, biochemical, small-molecule microarray, 635 nm fluorescence (AID 1104).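 Note: score merges 667 nm emission intensity with spot signal to noise over triplicate slides.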 The conditions noted are these: EGFR binding, higher = more signal.
Assay [18] addresses Follistatin-related protein 3 (Homo sapiens) (UniProt O95633). As to the kind of experiment: FSTL3 binders on small-molecule microarrays, primary screen, biochemical, small-molecule microarray, 635 nm fluorescence (AID 1105).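 Note: score merges emission near 667 nm and signal to noise per printed spot across three slides.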 The conditions noted are these: FSTL3 binding, higher = more signal.
Assay [19] addresses Dickkopf-related protein 1 (Homo sapiens) (UniProt O94907). As to the kind of experiment: DKK1 binders on small-molecule microarrays, primary screen, biochemical, small-molecule microarray, 635 nm fluorescence scan (AID 1106).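 Note: score merges emission near 667 nm with signal to noise over three replicate slides.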 The following applies: DKK1 binding, higher = more signal.
The test system of assay [20] is Inhibin beta A chain (activin A). Nature of the assay: INHBA (activin A) binders on microarrays, primary screen, biochemical, small-molecule microarray, 635 nm fluorescence scan (AID 1107).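 Note: mouse activin A protein probed at 4.33 µg/mL on printed slides; score merges bound-protein fluorescence near 667 nm with spot signal-to-noise.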 The following applies: small-molecule microarray binding, higher = more signal.

Sequence of Epidermal growth factor receptor (Homo sapiens) (P00533 whole entry, looked up): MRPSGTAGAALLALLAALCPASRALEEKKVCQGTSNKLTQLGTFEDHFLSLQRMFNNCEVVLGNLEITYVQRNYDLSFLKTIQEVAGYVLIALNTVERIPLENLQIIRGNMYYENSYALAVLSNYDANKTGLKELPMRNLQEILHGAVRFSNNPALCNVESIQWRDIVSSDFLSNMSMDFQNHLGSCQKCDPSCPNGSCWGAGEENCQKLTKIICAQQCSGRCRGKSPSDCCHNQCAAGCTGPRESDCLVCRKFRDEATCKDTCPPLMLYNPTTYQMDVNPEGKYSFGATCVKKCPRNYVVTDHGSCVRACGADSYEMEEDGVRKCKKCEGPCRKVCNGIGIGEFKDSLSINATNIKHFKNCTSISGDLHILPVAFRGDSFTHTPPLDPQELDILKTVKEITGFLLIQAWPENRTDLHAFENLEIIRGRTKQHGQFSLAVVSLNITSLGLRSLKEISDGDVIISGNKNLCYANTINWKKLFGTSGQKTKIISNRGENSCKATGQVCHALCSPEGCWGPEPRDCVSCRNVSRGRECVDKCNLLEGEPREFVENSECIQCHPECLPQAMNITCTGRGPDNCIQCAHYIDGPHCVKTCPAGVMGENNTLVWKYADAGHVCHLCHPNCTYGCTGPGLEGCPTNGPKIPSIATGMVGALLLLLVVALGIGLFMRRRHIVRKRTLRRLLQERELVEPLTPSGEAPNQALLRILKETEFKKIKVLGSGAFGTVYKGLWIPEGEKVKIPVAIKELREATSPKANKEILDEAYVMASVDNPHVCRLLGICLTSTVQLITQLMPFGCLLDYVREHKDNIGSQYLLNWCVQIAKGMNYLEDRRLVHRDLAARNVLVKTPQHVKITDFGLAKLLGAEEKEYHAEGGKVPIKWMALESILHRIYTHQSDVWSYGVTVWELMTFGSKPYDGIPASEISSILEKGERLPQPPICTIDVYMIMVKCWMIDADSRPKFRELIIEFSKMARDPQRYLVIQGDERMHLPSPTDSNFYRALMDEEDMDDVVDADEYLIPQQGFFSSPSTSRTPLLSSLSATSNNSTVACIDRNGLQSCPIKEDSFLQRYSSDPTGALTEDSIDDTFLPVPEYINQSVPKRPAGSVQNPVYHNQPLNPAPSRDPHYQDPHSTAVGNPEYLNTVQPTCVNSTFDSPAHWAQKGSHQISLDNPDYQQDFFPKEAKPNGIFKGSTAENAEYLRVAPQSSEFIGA
Sequence of Dickkopf-related protein 1 (Homo sapiens) (O94907 whole entry, looked up): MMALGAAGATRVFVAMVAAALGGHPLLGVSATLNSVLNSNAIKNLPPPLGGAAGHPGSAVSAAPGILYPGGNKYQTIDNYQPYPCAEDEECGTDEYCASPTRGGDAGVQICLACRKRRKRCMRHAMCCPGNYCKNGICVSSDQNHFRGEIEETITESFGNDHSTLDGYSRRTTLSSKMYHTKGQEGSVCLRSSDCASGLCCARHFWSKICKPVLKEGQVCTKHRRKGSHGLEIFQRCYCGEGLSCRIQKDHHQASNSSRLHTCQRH
Sequence of Follistatin-related protein 3 (Homo sapiens) (O95633 whole entry, looked up): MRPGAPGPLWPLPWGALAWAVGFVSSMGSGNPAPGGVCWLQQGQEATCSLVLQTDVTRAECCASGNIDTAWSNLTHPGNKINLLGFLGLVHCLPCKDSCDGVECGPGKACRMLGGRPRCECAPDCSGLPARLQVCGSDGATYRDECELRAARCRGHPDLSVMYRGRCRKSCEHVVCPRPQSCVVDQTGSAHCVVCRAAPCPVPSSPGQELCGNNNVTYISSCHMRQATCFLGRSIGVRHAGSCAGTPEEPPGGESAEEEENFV

For `CC(C)CON=C1C[C@@H](O)[C@@H](O)[C@@H]2[C@@H]3C(=O)N(C[C@@H]4CCCO4)C(=O)[C@@H]3CC[C@H]12`, the composite z-score in assay [1] is 0.976; in assay [5], 1.39; in [7], -0.234; in assay [8] it was 0.468; in [9], 0.668; in [10], -0.0191. The composite z-score in assay [11] is 0.651; in [12] it was -0.273; in [13], -0.356; in assay [15], 0.505; in assay [16], 0.33; in assay [17], 0.265. Besides, the composite z-score in [18] is 0.417; in assay [19], 0.24; in assay [20] it was 0.07. The z-score was -1.04 (inactive) in assay [2]; 0.042 (inactive) in assay [3]; -0.435 (inactive) in [4]; 0.134 (inactive) in assay [6]; 0.132 (inactive) in assay [14].

Consider `CC(C)=CCCC(C)=CCON=C1[C@H]2CCn3c(=O)n(Cc4cc5c(cc4Cl)OCO5)c(=O)n3[C@H]2[C@H](O)[C@@H]2O[C@H]12`, for which the composite z-score in assay [1] was -0.477; in assay [5] it was -0.658; in assay [7] it was 0.0392; in assay [8], 0.482; in assay [9] it was 0.554; in assay [10], 0.112. The composite z-score is 0.398 in [11]; -0.277 in [12]; -0.248 in assay [13]; 0.427 in [15]; 0.173 in assay [16]; 0.984 in [17]. Besides, the composite z-score amounted to 0.677 in assay [18], 0.472 in assay [19] and 1.27 in [20]. The z-score was 0.175 (inactive) in [2]; -0.105 (inactive) in assay [3]; 0.545 (inactive) in assay [4]; -0.996 (inactive) in assay [6]; -0.696 (inactive) in [14].

Take `COC(=O)CC=C[C@@H](C)[C@@H](C=NO[C@H](C)c1cn([C@@H]2COC[C@H]2O)nn1)OC`: the composite z-score is 1.35 in assay [1]; 0.965 in [5]; -0.156 in assay [7]; 0.359 in assay [8]; 0.484 in assay [9]; 0.0009 in assay [10]. The composite z-score in [11] was 0.626; in [12], -0.43; in assay [13], -0.611; in assay [15] it was 0.739; in assay [16], 0.617; in assay [17] it was 0.856. Further, the values for the composite z-score in assay [18], in assay [19] and in assay [20] were 1.06, 0.492 and -0.335, respectively. The z-score in [2] is 0.212 (inactive); in assay [3] it was 0.189 (inactive); in assay [4], -0.266 (inactive); in [6] it was 0.135 (inactive); in assay [14], 0.605 (inactive).

For `CO[C@@H]1COC(=O)CCC[C@@H](C)[C@H](OC)COC(=O)CCC[C@H]1C`, the composite z-score in assay [1] is 0.408; in assay [5], -0.431; in [7] it was -0.234; in [8] it was 0.6; in [9] it was 0.636; in assay [10] it was -0.0967. Further, the composite z-score in assay [11] is 0.691; in [12] it was -0.224; in assay [13], -0.755; in assay [15] it was 0.0939; in assay [16], 0.534; in [17] it was 0.379. Moreover, the values for the composite z-score in assay [18], in assay [19] and in [20] were 0.715, 0.731 and -0.0672, respectively. The z-score in assay [2] was 0.376 (inactive); in [3] it was 0.852 (inactive); in assay [4], 0.294 (inactive); in [6], -0.0526 (inactive); in [14], 0.349 (inactive).

As to `O=C(CS)NCCCCCNC(=O)[C@@H]1C[C@@H]2C(=O)N[C@@H](Cc3ccccc3)C(=O)N2[C@@H]1c1ccc(O)cc1`, the composite z-score in assay [1] was 1.47; in assay [5], 3.06; in [7], -0.0687; in assay [8] it was -0.306; in [9], 0.373; in assay [10], -0.104. Besides, the composite z-score in assay [11] was 1; in assay [12] it was 0.121; in [13] it was 0.526; in assay [15], 1.02; in [16], 1.17; in assay [17], -0.146. Besides, the results for the composite z-score in [18], in [19] and in assay [20] were 0.265, 0.325 and -0.516, respectively. Also, the z-score in assay [2] was 0.176 (inactive); in assay [3] it was -0.321 (inactive); in assay [4], 0.858 (inactive); in [6], 1.28 (inactive); in assay [14], 0.339 (inactive).
